Source: PubChem BioAssay AID1159580 (chemical genetic matrix, 2015)
About 2,000 (36%) of roughly 5,500 compounds were called active. Another 18% or so got no clear call; they are omitted. No stated cut-off is given here; in the data, active means normalized growth mostly below about 0.91 (no sharp cut-off); inconclusive means no clear call, values can overlap the other calls; inactive means mostly above about 0.92. This is one part of the list.

Assay: chemical genetic growth profiling, strain panel (AID 1159580);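 further: tested at 20 µM; growth read once vehicle control cultures reached saturation at 30 °C; 1 = growth at the plate median or of vehicle wells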
Details: growth OD

Measured: normalized growth

COc1ccc(C(=O)c2ccc(O)cc2)c(O)c1O
inactive: S. cerevisiae deletion strains, locus YAL013W, strain DEP1, stronger effect = lower value 1.04 | S. cerevisiae deletion strains, locus YAL021C, strain ccr4, stronger effect = lower value 0.963 | S. cerevisiae deletion strains, locus YAL026C, strain drs2, stronger effect = lower value 0.961 | S. cerevisiae deletion strains, locus YAL030W, strain snc1, stronger effect = lower value 0.967 | S. cerevisiae deletion strains, locus YBL061C, strain skt5, stronger effect = lower value 0.97 | S. cerevisiae deletion strains, locus YBR009C, strain hhf1, stronger effect = lower value 0.951 | S. cerevisiae deletion strains, locus YBR021W, strain FUR4, stronger effect = lower value 1.02 | S. cerevisiae deletion strains, locus YBR023C, strain chs3, stronger effect = lower value 0.968 | S. cerevisiae deletion strains, locus YBR171W, strain sec66, stronger effect = lower value 0.965 | S. cerevisiae deletion strains, locus YBR229C, strain ROT2, stronger effect = lower value 1.02 | S. cerevisiae deletion strains, locus YBR231C, strain swc5, stronger effect = lower value 0.96 | S. cerevisiae deletion strains, locus YBR279W, strain paf1, stronger effect = lower value 0.974 | S. cerevisiae deletion strains, locus YCL011C, strain gbp2, stronger effect = lower value 0.961 | S. cerevisiae deletion strains, locus YCL016C, strain dcc1, stronger effect = lower value 0.974 | S. cerevisiae deletion strains, locus YCL029C, strain bik1, stronger effect = lower value 0.993 | S. cerevisiae deletion strains, locus YCL061C, strain MRC1, stronger effect = lower value 0.984 | S. cerevisiae deletion strains, locus YCL069W, strain vba3, stronger effect = lower value 0.98 | S. cerevisiae deletion strains, locus YCR088W, strain abp1, stronger effect = lower value 0.973 | S. cerevisiae deletion strains, locus YDL005C, strain med2, stronger effect = lower value 0.968 | S. cerevisiae deletion strains, locus YDL035C, strain GPR1, stronger effect = lower value 1.04 | S. cerevisiae deletion strains, locus YDL040C, strain nat1, stronger effect = lower value 0.972 | S. cerevisiae deletion strains, locus YDL074C, strain BRE1, stronger effect = lower value 1.01 | S. cerevisiae deletion strains, locus YDL101C, strain DUN1, stronger effect = lower value 1.02 | S. cerevisiae deletion strains, locus YDL134C, strain PPH21, stronger effect = lower value 1.01 | S. cerevisiae deletion strains, locus YDL185W, strain tfp1, stronger effect = lower value 0.995 | S. cerevisiae deletion strains, locus YDL192W, strain arf1, stronger effect = lower value 0.997 | S. cerevisiae deletion strains, locus YDR001C, strain nth1, stronger effect = lower value 0.973 | S. cerevisiae deletion strains, locus YDR069C, strain doa4, stronger effect = lower value 0.928 | S. cerevisiae deletion strains, locus YDR101C, strain arx1, stronger effect = lower value 1 | S. cerevisiae deletion strains, locus YDR137W, strain rgp1, stronger effect = lower value 0.975 | S. cerevisiae deletion strains, locus YDR159W, strain sac3, stronger effect = lower value 0.959 | S. cerevisiae deletion strains, locus YDR162C, strain NBP2, stronger effect = lower value 1.04 | S. cerevisiae deletion strains, locus YDR195W, strain ref2 0.969 | S. cerevisiae deletion strains, locus YDR297W, strain sur2, stronger effect = lower value 0.969 | S. cerevisiae deletion strains, locus YDR318W, strain mcm21, stronger effect = lower value 0.997 | S. cerevisiae deletion strains, locus YDR334W, strain swr1, stronger effect = lower value 0.952 | S. cerevisiae deletion strains, locus YDR335W, strain msn5, stronger effect = lower value 0.983 | S. cerevisiae deletion strains, locus YDR388W, stronger effect = lower value 0.985 | S. cerevisiae deletion strains, locus YDR392W, strain spt3, stronger effect = lower value 0.852 | S. cerevisiae deletion strains, locus YDR502C, strain sam2, stronger effect = lower value 0.968 | S. cerevisiae deletion strains, locus YEL003W, strain gim4, stronger effect = lower value 0.962 | S. cerevisiae deletion strains, locus YEL037C, strain rad23, stronger effect = lower value 0.965 | S. cerevisiae deletion strains, locus YEL061C, strain CIN8 (second series), stronger effect = lower value 0.955 | S. cerevisiae deletion strains, locus YEL061C, strain CIN8, stronger effect = lower value 1.01 | S. cerevisiae deletion strains, locus YER015W, strain faa2, stronger effect = lower value 0.961 | S. cerevisiae deletion strains, locus YER016W, strain bim1, stronger effect = lower value 0.978 | S. cerevisiae deletion strains, locus YER110C, stronger effect = lower value 0.983 | S. cerevisiae deletion strains, locus YER111C, strain swi4, stronger effect = lower value 0.963 | S. cerevisiae deletion strains, locus YER155C, strain BEM2 (second series), stronger effect = lower value 0.911 | S. cerevisiae deletion strains, locus YER155C, strain BEM2, stronger effect = lower value 1.02 | S. cerevisiae deletion strains, locus YER167W, strain BCK2, stronger effect = lower value 1.02 | S. cerevisiae deletion strains, locus YFR010W, strain ubp6, stronger effect = lower value 0.942 | S. cerevisiae deletion strains, locus YGL078C, strain dbp3, stronger effect = lower value 0.961 | S. cerevisiae deletion strains, locus YGL086W, strain mad1, stronger effect = lower value 0.992 | S. cerevisiae deletion strains, locus YGL167C, strain pmr1, stronger effect = lower value 0.952 | S. cerevisiae deletion strains, locus YGL173C, strain kem1, stronger effect = lower value 0.969 | S. cerevisiae deletion strains, locus YGL227W, strain vid30, stronger effect = lower value 0.937 | S. cerevisiae deletion strains, locus YGL240W, strain doc1, stronger effect = lower value 0.94 | S. cerevisiae deletion strains, locus YGL248W, strain PDE1, stronger effect = lower value 0.986 | S. cerevisiae deletion strains, locus YGL253W, strain hxk2, stronger effect = lower value 0.984 | S. cerevisiae deletion strains, locus YGR135W, strain pre9, stronger effect = lower value 0.95 | S. cerevisiae deletion strains, locus YGR252W, strain gcn5, stronger effect = lower value 0.893 | S. cerevisiae deletion strains, locus YHR013C, strain ard1, stronger effect = lower value 0.916 | S. cerevisiae deletion strains, locus YHR027C, strain rpn1, stronger effect = lower value 0.988 | S. cerevisiae deletion strains, locus YHR079C, strain IRE1 (second series), stronger effect = lower value 0.985 | S. cerevisiae deletion strains, locus YHR094C, strain hxt1, stronger effect = lower value 0.978 | S. cerevisiae deletion strains, locus YHR129C, strain ARP1, stronger effect = lower value 1.01 | S. cerevisiae deletion strains, locus YHR142W, strain chs7, stronger effect = lower value 0.987 | S. cerevisiae deletion strains, locus YHR200W, strain rpn10, stronger effect = lower value 0.973 | S. cerevisiae deletion strains, locus YIL066C, strain RNR3, stronger effect = lower value 1.03 | S. cerevisiae deletion strains, locus YIL073C, strain SPO22, stronger effect = lower value 0.992 | S. cerevisiae deletion strains, locus YIL125W, strain kgd1, stronger effect = lower value 1 | S. cerevisiae deletion strains, locus YIR030C, strain dcg1, stronger effect = lower value 0.994 | S. cerevisiae deletion strains, locus YJL092W, strain hpr5, stronger effect = lower value 0.978 | S. cerevisiae deletion strains, locus YJL095W, strain BCK1 (second series), stronger effect = lower value 0.977 | S. cerevisiae deletion strains, locus YJL095W, strain BCK1, stronger effect = lower value 0.986 | S. cerevisiae deletion strains, locus YJL115W, strain asf1, stronger effect = lower value 0.985 | S. cerevisiae deletion strains, locus YJL129C, strain trk1, stronger effect = lower value 0.935 | S. cerevisiae deletion strains, locus YJL134W, strain LCB3, stronger effect = lower value 1.02 | S. cerevisiae deletion strains, locus YJL154C, strain vps35, stronger effect = lower value 0.972 | S. cerevisiae deletion strains, locus YJL164C, strain tpk1, stronger effect = lower value 0.979 | S. cerevisiae deletion strains, locus YJL166W, strain qcr8, stronger effect = lower value 0.972 | S. cerevisiae deletion strains, locus YJL168C, strain set2, stronger effect = lower value 1 | S. cerevisiae deletion strains, locus YJL187C, strain SWE1 (second series), stronger effect = lower value 0.998 | S. cerevisiae deletion strains, locus YJL187C, strain SWE1, stronger effect = lower value 0.968 | S. cerevisiae deletion strains, locus YKL009W, strain mrt4, stronger effect = lower value 1.01 | S. cerevisiae deletion strains, locus YKL068W, stronger effect = lower value 0.991 | S. cerevisiae deletion strains, locus YKL085W, strain MDH1 (second series), stronger effect = lower value 1 | S. cerevisiae deletion strains, locus YKL085W, strain MDH1, stronger effect = lower value 1 | S. cerevisiae deletion strains, locus YKL160W, strain elf1, stronger effect = lower value 0.994 | S. cerevisiae deletion strains, locus YKR001C, strain vps1, stronger effect = lower value 1 | S. cerevisiae deletion strains, locus YKR026C, strain gcn3, stronger effect = lower value 0.948 | S. cerevisiae deletion strains, locus YKR091W, strain srl3, stronger effect = lower value 0.972 | S. cerevisiae deletion strains, locus YLL001W, strain dnm1, stronger effect = lower value 0.986 | S. cerevisiae deletion strains, locus YLL026W, stronger effect = lower value 0.978 | S. cerevisiae deletion strains, locus YLL041C, strain sdh2, stronger effect = lower value 0.992 | S. cerevisiae deletion strains, locus YLR027C, strain aat2, stronger effect = lower value 0.965 | S. cerevisiae deletion strains, locus YLR039C, strain RIC1, stronger effect = lower value 1.12 | S. cerevisiae deletion strains, locus YLR058C, strain SHM2, stronger effect = lower value 1.01 | S. cerevisiae deletion strains, locus YLR102C, strain apc9, stronger effect = lower value 0.966 | S. cerevisiae deletion strains, locus YLR221C, strain rsa3, stronger effect = lower value 0.933 | S. cerevisiae deletion strains, locus YLR258W, strain gsy2, stronger effect = lower value 0.969 | S. cerevisiae deletion strains, locus YLR262C, strain YPT6 (second series), stronger effect = lower value 0.936 | S. cerevisiae deletion strains, locus YLR268W, strain sec22, stronger effect = lower value 1.01 | S. cerevisiae deletion strains, locus YLR320W, strain mms22, stronger effect = lower value 0.968 | S. cerevisiae deletion strains, locus YLR330W, strain CHS5, stronger effect = lower value 1.02 | S. cerevisiae deletion strains, locus YLR342W, strain FKS1 (second series), stronger effect = lower value 1.02 | S. cerevisiae deletion strains, locus YLR342W, strain FKS1, stronger effect = lower value 0.952 | S. cerevisiae deletion strains, locus YLR357W, strain rsc2, stronger effect = lower value 0.909 | S. cerevisiae deletion strains, locus YLR370C, strain arc18, stronger effect = lower value 0.968 | S. cerevisiae deletion strains, locus YLR371W, strain rom2, stronger effect = lower value 0.982 | S. cerevisiae deletion strains, locus YLR384C, strain iki3, stronger effect = lower value 0.984 | S. cerevisiae deletion strains, locus YLR418C, strain cdc73, stronger effect = lower value 0.986 | S. cerevisiae deletion strains, locus YML016C, strain PPZ1, stronger effect = lower value 1.02 | S. cerevisiae deletion strains, locus YML032C, strain rad52, stronger effect = lower value 0.97 | S. cerevisiae deletion strains, locus YML120C, strain ndi1, stronger effect = lower value 0.954 | S. cerevisiae deletion strains, locus YML124C, strain tub3, stronger effect = lower value 0.981 | S. cerevisiae deletion strains, locus YMR058W, strain fet3, stronger effect = lower value 0.94 | S. cerevisiae deletion strains, locus YMR078C, strain ctf18, stronger effect = lower value 0.971 | S. cerevisiae deletion strains, locus YMR125W, strain sto1, stronger effect = lower value 0.97 | S. cerevisiae deletion strains, locus YMR129W, stronger effect = lower value 0.965 | S. cerevisiae deletion strains, locus YMR205C, strain PFK2, stronger effect = lower value 0.946 | S. cerevisiae deletion strains, locus YMR223W, strain ubp8, stronger effect = lower value 0.978 | S. cerevisiae deletion strains, locus YMR231W, strain pep5, stronger effect = lower value 0.979 | S. cerevisiae deletion strains, locus YMR307W, strain GAS1, stronger effect = lower value 0.992 | S. cerevisiae deletion strains, locus YNL067W, strain RPL9B, stronger effect = lower value 0.998 | S. cerevisiae deletion strains, locus YNL071W, strain lat1, stronger effect = lower value 0.984 | S. cerevisiae deletion strains, locus YNL153C, strain GIM3, stronger effect = lower value 0.985 | S. cerevisiae deletion strains, locus YNL209W, strain ssb2, stronger effect = lower value 0.975 | S. cerevisiae deletion strains, locus YNL233W, strain BNI4, stronger effect = lower value 0.989 | S. cerevisiae deletion strains, locus YNL248C, strain rpa49, stronger effect = lower value 0.995 | S. cerevisiae deletion strains, locus YNL250W, strain rad50, stronger effect = lower value 0.981 | S. cerevisiae deletion strains, locus YNL271C, strain bni1, stronger effect = lower value 0.984 | S. cerevisiae deletion strains, locus YNL298W, strain CLA4, stronger effect = lower value 0.991 | S. cerevisiae deletion strains, locus YNL307C, strain MCK1, stronger effect = lower value 0.97 | S. cerevisiae deletion strains, locus YNL322C, strain KRE1 (second series), stronger effect = lower value 0.952 | S. cerevisiae deletion strains, locus YNR049C, strain mso1, stronger effect = lower value 0.972 | S. cerevisiae deletion strains, locus YNR052C, strain pop2, stronger effect = lower value 0.979 | S. cerevisiae deletion strains, locus YOL006C, strain TOP1, stronger effect = lower value 1.15 | S. cerevisiae deletion strains, locus YOL012C, strain htz1 1.45 | S. cerevisiae deletion strains, locus YOL147C, strain pex11, stronger effect = lower value 0.994 | S. cerevisiae deletion strains, locus YOR001W, strain rrp6, stronger effect = lower value 1 | S. cerevisiae deletion strains, locus YOR061W, strain CKA2, stronger effect = lower value 1.03 | S. cerevisiae deletion strains, locus YOR069W, strain VPS5, stronger effect = lower value 1.01 | S. cerevisiae deletion strains, locus YOR070C, strain gyp1, stronger effect = lower value 0.973 | S. cerevisiae deletion strains, locus YOR080W, strain dia2, stronger effect = lower value 0.97 | S. cerevisiae deletion strains, locus YOR083W, strain WHI5, stronger effect = lower value 0.992 | S. cerevisiae deletion strains, locus YOR106W, strain vam3, stronger effect = lower value 0.964 | S. cerevisiae deletion strains, locus YOR136W, strain idh2, stronger effect = lower value 0.985 | S. cerevisiae deletion strains, locus YOR144C, strain elg1, stronger effect = lower value 0.998 | S. cerevisiae deletion strains, locus YOR184W, strain ser1, stronger effect = lower value 1.05 | S. cerevisiae deletion strains, locus YOR265W, strain rbl2, stronger effect = lower value 0.979 | S. cerevisiae deletion strains, locus YOR270C, strain vph1, stronger effect = lower value 0.957 | S. cerevisiae deletion strains, locus YOR290C, strain snf2, stronger effect = lower value 0.9 | S. cerevisiae deletion strains, locus YOR316C, strain cot1, stronger effect = lower value 0.971 | S. cerevisiae deletion strains, locus YPL051W, strain arl3, stronger effect = lower value 0.993 | S. cerevisiae deletion strains, locus YPL055C, strain LGE1, stronger effect = lower value 1.05 | S. cerevisiae deletion strains, locus YPL078C, strain atp4, stronger effect = lower value 0.986 | S. cerevisiae deletion strains, locus YPL106C, strain sse1, stronger effect = lower value 0.889 | S. cerevisiae deletion strains, locus YPL240C, strain hsp82, stronger effect = lower value 0.995 | S. cerevisiae deletion strains, locus YPL241C, strain CIN2, stronger effect = lower value 1.02 | S. cerevisiae deletion strains, locus YPR119W, strain clb2, stronger effect = lower value 0.971 | S. cerevisiae deletion strains, locus YPR141C, strain kar3, stronger effect = lower value 1.01 | S. cerevisiae deletion strains, locus YPR163C, strain tif3, stronger effect = lower value 0.983 | S. cerevisiae deletion strains, locus YPR167C, strain met16, stronger effect = lower value 0.981 | S. cerevisiae deletion strains, strain wtn01, stronger effect = lower value 0.993 | S. cerevisiae strains, strain wild type, stronger effect = lower value 1.04
